# A selection: hits, their analogues and other compounds. The true share with any hit is near 3.3%.
# RE007 growth inh: less growth of the S. pombe RE007 Vpr strain. 360,000 tested, 0.21% active. Potency, µM (series often up to 92.2 µM), for the others: top-dose activity change, negative = less growth, most hits filed as inhibitors. S. pombe RE007 Vpr strain, BacTiter-Glo ATP luminescence, 24 h. AID 651644; active = well fitted falling curve with a large enough effect; inconclusive = small, poorly fitted or top-dose-only effect; inactive = no such curve, though single readings can be large or run the other way; note: nearly all actives have a fitted effect of over 50% in size
#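 Fission yeast RE007 carrying one integrated HIV-1 vpr copy, seeded at OD 0.01 in PMG+AL medium with 23 nL pinned compound. Grown 24 h at 30 degrees; viability read by BacTiter-Glo luminescence after 5 min.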
# Sm TGR inh: inhibitors of Schistosoma mansoni thioredoxin glutathione reductase; 360,000 tested, 3% active; Q962Y6; Potency, µM (doses to about 114 µM), without a hit: top-dose activity change, negative = inhibition, actives largely listed as inhibitors; purified TGR, DTNB reduction, TNB absorbance 405 nm; note: nearly all actives have a fitted effect of over 60% in size
#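 First, TGR (20 nM dispensed) and NADPH were mixed with compound. Second, a 15 min room-temperature incubation followed. Third, further NADPH and then DTNB were added to start the reaction. Finally, TNB absorbance was monitored kinetically.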
# Tb PYK inh: T. brucei pyruvate kinase inhibition. Q57TT1. TbPYK enzyme, Kinase-Glo Plus ATP luminescence, 45 min. Potency, µM (titrated, usually from 76.8 µM), for inactives: at the top dose activity, negative = inhibition, usual class: inhibitors. 410,000 tested, 0.12% active. AID 624173; note: nearly all actives have a fitted effect of over 50% in size
#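 Activity of T. brucei pyruvate kinase was followed by Kinase-Glo Plus luminescence after the enzyme reacted 45 min at room temperature with 130 uM ADP (final) and substrate. Test compounds were added before ADP at multiple concentrations.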
# LmPK inhibitor: blocks Leishmania mexicana pyruvate kinase activity; purified LmPK, Kinase-Glo ATP luminescence, 1 h; Potency, µM (doses to about 57.5 µM), without a hit: at the top dose activity change, negative = inhibition, actives largely listed as inhibitors; AID 1721; Q27686; 290,000 tested, 0.37% active
# Target sequence (Q27686 whole entry, looked up): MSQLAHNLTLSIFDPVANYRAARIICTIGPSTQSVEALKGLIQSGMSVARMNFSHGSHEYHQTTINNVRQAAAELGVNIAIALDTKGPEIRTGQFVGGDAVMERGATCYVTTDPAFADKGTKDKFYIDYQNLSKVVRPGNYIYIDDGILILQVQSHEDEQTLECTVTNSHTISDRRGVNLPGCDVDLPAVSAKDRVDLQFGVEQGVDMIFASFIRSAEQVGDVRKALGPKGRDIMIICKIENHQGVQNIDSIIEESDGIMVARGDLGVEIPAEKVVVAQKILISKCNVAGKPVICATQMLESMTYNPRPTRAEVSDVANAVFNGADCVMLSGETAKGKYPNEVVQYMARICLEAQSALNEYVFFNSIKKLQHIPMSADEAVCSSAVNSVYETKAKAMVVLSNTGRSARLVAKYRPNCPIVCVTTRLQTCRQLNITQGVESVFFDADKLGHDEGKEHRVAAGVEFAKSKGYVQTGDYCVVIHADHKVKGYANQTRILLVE
#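 In 50 mM imidazole pH 7.2 with 7 mM MgCl2, LmPK (0.1 nM) turned over PEP (0.5 mM) and ADP (0.1 mM) for 1 h at room temperature. Luciferase read-out of ATP.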
# Giardia FBPA inh: Giardia lamblia aldolase inhibition; Potency, µM (titrated, usually from 59.6 µM), for the others: at the top dose activity, negative = inhibition, actives largely listed as inhibitors; 290,000 tested, 0.71% active; purified Giardia FBPA; note: nearly all actives have a fitted effect of over 55% in size
#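 40 nM FBPA preincubated 10 min at RT with compound (up to 57.5 uM final), then substrate plus GAPDH/TPI/NAD/arsenate coupling and diaphorase/resazurin added. Fluorescence read after 20 min at RT, 525/598 nm.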
# * marks the source's active call; other numbers are inactive results; i = inactive; ? = inconclusive; · = no result shown; [ ] = remark or other dose. Unless noted, calls come from the whole dose curve; as a rule, active = well fitted curve in the direction sought with a large enough effect; inconclusive = small, poorly fitted or top-dose-only effect, or another doubt; inactive = no such curve, though single readings can be large; an effect the other way counts as inactive or inconclusive. % is set by controls: 0 for no effect and ±100 for the full control effect; potency is the fitted concentration of half-maximal effect.
SMILES,RE007 growth inh,Sm TGR inh,Tb PYK inh,LmPK inhibitor,Giardia FBPA inh
COc1ccc(/C=N/NC(=O)c2ccco2)cc1Cn1nc(C)cc1C,2.6%,50.1µM*,2.8%,-3.9%,4.5%
COCCCn1cnc2c(c1=O)c1nc3ccccc3nc1n2-c1ccc(C)cc1,-2.7%,-7.5%,-5.8%,3.1%,0.0%
N#CC1=C(N)Oc2cc(N)ccc2C1c1cc(Br)cs1 (stereo unspecified),5.6%,-33.9%,-3.7%,0.1%,3.3%
CC(Sc1nc2c(c(=O)[nH]1)CCCC2)C(=O)Nc1ccc(S(N)(=O)=O)cc1 (stereo unspecified),12.2%,4.7%,0.3%,-7.5%,?
O=S(NCc1ccco1)C12CC3CC(CC(C3)C1)C2 (stereo unspecified),4.4%,22.4µM*,-15.1%,9.5%,-12.4%
C=CCn1c(-c2cccn(Cc3ccccc3)c2=O)n[nH]c1=S,8.3%,11.6%,?,2.4%,?
N#CCCCN1C(=O)C(O)(CC(=O)c2ccc3c(c2)OCCO3)c2ccccc21 (stereo unspecified),17.4%,1.6%,-6.4%,-2.7%,1.6%
CCCCCCCCCCCCCCCC[N+](C)(C)CCl,22.4µM*,·,-9.8%,·,·
COc1cc(C)cc2oc(=O)c(CC(=O)NCCc3ccc(Cl)cc3)c(C)c12,·,0.7%,3.5%,·,·
CCn1nc(C)cc1-c1nnc(SCC(=O)Nc2ccccc2)n1CCCOC,-12.1%,4.9%,-1.1%,-1.3%,2.8%
OCCCc1nc2n(n1)C(c1ccccc1)C=C(c1ccc(F)cc1)N2 (stereo unspecified),-13.0%,20µM*,-16.5%,6.2%,-4.1%
C=CCn1c(SCC(=O)NC2CCCC2)nnc1-c1ccccn1,0.4%,3.4%,3.0%,-1.1%,·
O=C(/C=C\Nc1ccccn1)c1ccccc1,0.0%,-3.3%,-16.4%,12.6µM*,2.4%
Cc1cccc(N2CCN(C(=O)CN3CCOc4ccccc43)CC2C)c1 (stereo unspecified),8.9%,-21.2%,-2.9%,15.7%,-12.6%
CC1CCN(c2ccccc2NC(=O)c2ccc(C#N)cc2F)CC1,-7.4%,·,0.2%,4.5%,4.3%
CC(=O)Nc1ccc(S(=O)(=O)Oc2ccccc2N2C(=O)C3C4CCC(C4)C3C2=O)cc1 (stereo unspecified),-9.1%,0.0%,-11.1%,8.3%,1.6%
Nc1c(N2CCCC2)cc(Cl)c2nonc12,-28.2%,56.2µM*,-14.3%,3.2%,?
CC1(C)C(=O)Nc2ccccc2N1C(=O)Cn1ncc(Cl)c(Cl)c1=O,5.3%,10µM*,2.5%,3.7%,0.8%
CCN1C(=O)[C@H]2[C@@H](c3ccc(-c4ccc(F)cc4)cc3)N[C@@](C)(C(=O)OC)[C@H]2C1=O,0.2%,·,-5.3%,·,·
O=C(Nc1nc2ccccc2[nH]1)c1ccccc1OC(F)F,?,1.2%,-5.0%,?,-18.2%
CC(C)(C)Nc1nc(C(N)=O)nc(N2CCOCC2)n1,6.2%,6.4%,7.6%,-1.7%,5.6%
CCOC(=O)c1c(-c2ccc(C)cc2)csc1NC(=O)c1cc2ccccc2oc1=O,7.3%,14.1µM*,-6.5%,-10.4%,-12.4%
COC(=O)c1ccccc1NC(=O)CN1C(=O)c2ccccc2S1(=O)=O,2.4%,-5.0%,-16.4%,11.4%,17.5%
CCOC(=O)C1CCN(C(=O)COC(=O)c2cccc(F)c2)CC1,-7.8%,1.9%,4.1%,-9.7%,-0.8%
COC(=O)c1c(S(C)(=O)=O)nc(-c2ccccc2)[nH]c1=O,13.5%,25.1µM*,-3.6%,0.9%,5.4%
CSc1ccc(CN2CCC2(C)C(=O)NCc2cccs2)cc1 (stereo unspecified),-22.5%,·,-1.6%,·,·
Oc1ccc(COC2CCN(Cc3ccccc3)C2)c2cccnc12 (stereo unspecified),·,44.7µM*,·,·,·
O=C(/C=C/c1ccco1)N/C(=C\c1ccco1)C(=O)NCCc1nc2ccccc2[nH]1,-4.9%,15.8µM*,-11.0%,0.1%,-21.2%

# Source: PubChem BioAssay (National Center for Advancing Translational Sciences (NCATS))
